ChEMBL document CHEMBL3988442, “University of Dundee, Small-Polar-MMV Screening Library” (2021)
About 440 (0.52%) of roughly 85,000 compounds showed an effect of 50% or more. The sample holds strong results, similar compounds and a random draw of the others, so the mix is not that of the screen.

Assay: In vitro enzyme assay to detect hydrolysis of chlorophenol red-beta-D-[…] directly proportional to the number of Toxoplasma stably expressing beta-galactosidase
Type: functional, organism-based, Toxoplasma gondii
Set-up: scale not given: in the data most compounds retested in dose-response had high values

SMILES	Percent Effect (50 µM) [%]	Percent Effect (10 µM) [%]
O=C(CNC(=O)c1cccs1)c1ccccc1	-23.7	
NCc1cccc(OCC(F)F)c1	-2.735	
CCN(Cc1c(F)cccc1Cl)c1cc(C2CCNCC2)nc(C)n1		79.97
CCN(Cc1nonc1C)C(=O)c1ccc(Br)o1		-1.469
CCN(C)C(=O)CNc1ccccc1S(=O)(=O)CC	-2.619	
CC(O)CN1CCN(Cc2cccc(C(=O)N(C)C)c2)CC1 (stereo unspecified)		5.816
CC(C)NC(=O)CCN1CCC(CN2CCCC2)CC1	15.46	
CCN1CC2(CC1=O)CN(Cc1ccoc1)CCN(C(=O)C(C)C)C2 (stereo unspecified)		73.92
Cc1nc(C2(O)CCCNCC2)sc1CCOc1ccccc1.Cl (stereo unspecified)		-8.75
NC(=O)C1(CNCc2cccc(F)c2)CCOCC1	-0.9049	
Cn1cc(CN)c(C(F)(F)F)n1	98.21	
Cn1nc(CC#N)c2ccccc21	-11.92	
O=C(NCC1CCCO1)c1nc2c(s1)CCCN2Cc1ccccc1 (stereo unspecified)		-17.89
COc1c(C)cnc(CN(C)C2CCCCC2)c1C		62.27
CNS(=O)(=O)N1CCc2ccccc2C1	30.15	
O=C(CNC1(CO)CCOCC1)Nc1cccc(F)c1	-18.29	
OC[C@H]1CCCN1c1nccc(-c2cncnc2C2CCCCC2)n1		29.63
COC1CCN(CC(=O)Nc2ccc(C(N)=O)cc2)C1 (stereo unspecified)	-13.26	
COCCc1noc(C2CNC2)n1	-4.923	
Cn1nc(C(=O)NC2CCCC2)cc1NC(=O)C1CC1		-6.404
CSCCCN1CCN(C(=O)c2ccc[nH]2)CC1	-8.697	
O=C(Nc1ccccc1N1CCCC1)C1CCOC1 (stereo unspecified)	2.349	
CCCc1nc(NCCCO)c2c(n1)c(C)nn2CC		3.108
CCOC(=O)NCCC(=O)N1CCCCCC1	12.12	
CC(C)(C)c1cn2c(n1)C(CNCc1cnn3ccccc13)CCC2 (stereo unspecified)		84.08
OC1CCN(c2ccnc(NCCN3CCc4ccccc4C3)n2)C1 (stereo unspecified)		-7.659

SMILES	Percent Effect (50 µM) [%]	Percent Effect (10 µM) [%]
COc1ccc(-c2cc(CNc3ncnc4c3CCNCC4)no2)cc1		5.898
CC(C)S(=O)(=O)N(C)C(=O)c1cc(Br)c2c(c1)OCO2	10.61	
CC(=O)Nc1nc(C(=O)Nc2nccs2)cs1	1.313	
N#Cc1ccc(S(=O)(=O)N2CCCO2)c(Cl)c1	6.897	
CCOC(=O)C1(Cc2ccccc2-c2ccccc2OC)CCNCC1.Cl		44.64
CCNC(=O)CN1CCCC(c2nccn2CC)C1 (stereo unspecified)	95.83	
NCC(c1ccccc1)N1CCc2sccc2C1 (stereo unspecified)		-0.2514
Nc1ncc2c(n1)CN(C1CCCC1)C2=O		17.83
NC1CN(S(=O)(=O)c2ccc3c(c2)OCCO3)C1	61.03	
O=C(O)C1CCCN1c1nc(-c2ccc(Cl)c(Cl)c2)cc(C(F)(F)F)n1 (stereo unspecified)		13.78
Cc1ccc(F)cc1NC(=O)C(C)Nc1cnn(C)c1 (stereo unspecified)	17.75	
Cn1nccc1CCC(=O)NCCN1CCCC1	10.39	
Nc1ncccc1C(=O)NCc1cccc(Cl)c1		10.41
CCC(N)c1cccc(OC)n1 (stereo unspecified)	-11.92	
CC(C)(CC1CCCNC1)C(N)=O (stereo unspecified)	7.36	
Cc1ccc(C(=O)COC(=O)c2cccnc2N)cc1	-8.374	
CN(C)c1ncc2c(n1)CN(C1CC(C)(C)NC(C)(C)C1)C2=O		-0.4714
Cc1ccc(CN(CCCn2ccnc2)Cc2cnn(C)c2)s1.O=C(O)CC(O)(CC(=O)O)C(=O)O		-58.36
Cc1cc(NCCO)nc(N2CCCC2)c1C#N		1.046
Cc1ccc(C(CCNCCN(C)C)C2CCOC(C)(C)C2)cc1.O=C(O)C(=O)O (stereo unspecified)		5.223
Cc1cc(C(=O)Nc2ccc3c(c2)CC(=O)N3)c(C)o1	62.73	
O=C(NCc1n[nH]c(=O)[nH]1)C1COc2ccccc21 (stereo unspecified)	-1.703	
Cc1ccc(CN2Cc3nnn(C)c3C(COCC(=O)N(C)C)C2)s1.O=C(O)C(F)(F)F (stereo unspecified)		-13.89
CNc1ncc2c(n1)CN(CCc1ccc(F)cc1)C2=O		-13.73
Cc1ccc(C)c(-c2[nH]c3ccccc3c2C(=O)O)c1		7.079
CCn1ncc(-c2cc(C(F)(F)F)nc(N3CCC(N)CC3)n2)c1C		74.85

SMILES	Percent Effect (50 µM) [%]	Percent Effect (10 µM) [%]
Cc1nc(CC(=O)N[C@H]2CC[C@H]2N)cs1	7.419	
O=C(NC1CCNC1)C1CCC1 (stereo unspecified)	7.426	
N#CCCN(CCC#N)Cc1ccc(Br)c2cccnc12		11.15
CCO[C@@H]1COCC[C@H]1NC(=O)c1cncn1C	0.586	
COc1ccc2c(c1)CCCC2N (stereo unspecified)	9.435	
COCCCOc1cc(C)ccc1CN	-20.96	
NC(=O)CCN1C(=O)CCC1=O	1.954	
CCC(C)(CC)NC(=O)Nc1cnn(CCOC)c1	-4.406	
CC(C)CNc1cc(-c2c[nH]nc2C2CCN(C(=O)C3CC3)C2)ccn1 (stereo unspecified)		86.59
CN(C)CCCNCC1CCOC(C)(C)C1 (stereo unspecified)		15.27
CC(C)CCC(=O)N1CCN(c2ncnc3nc(N)ccc23)CC1		1.58
CC(O)CN(CCN)C(=O)OC(C)(C)C (stereo unspecified)	-7.411	
Cc1cccc(NS(=O)(=O)c2cc(C(=O)O)oc2C)c1		-16.73
O=C(c1cccc(N2CCNC2=O)c1)N1CCOCC1	-16.74	
CN(C)S(=O)(=O)N(CCCO)c1ccccc1Br	-12.8	
OC1(CNCCc2csc(-c3ccncc3)n2)CCCNC1 (stereo unspecified)		-15.25
CCNS(=O)(=O)c1csc(C(=O)Nc2cc(C)on2)c1	60.53	
Cn1cc(N2CC3(COCCN(Cc4nccs4)C3)OCC2=O)cn1.O=C(O)C(F)(F)F (stereo unspecified)		3.864
C1CC(C2CNC2)CO1 (stereo unspecified)	5.994	
NC(=O)C1CCN(c2ncnc3ccsc23)CC1	0.8525	
O=C(c1ccc(Br)cn1)N1CCC(n2ccnn2)CC1	0.6699	
Cc1cn2c(n1)C(CNCc1cnn3ccccc13)CCC2 (stereo unspecified)		-1.725
CCC=C(C)C(=O)NCC(C)N1CCN(CC)CC1 (stereo unspecified)	11.7	
NS(=O)(=O)CC1CCN(C(=O)Nc2ccccc2)CC1	13.92	
COCCN(Cc1cccs1)C(=O)CC1CCNC1 (stereo unspecified)	11.69	
CC(C)C(NC(=O)Cn1cnnn1)c1cccs1 (stereo unspecified)	19.15	

SMILES	Percent Effect (50 µM) [%]	Percent Effect (10 µM) [%]
CC(=O)N1CCN(c2ncnc3cc4c(cc23)OCCO4)CC1		56.5
CC1CCCN(CCCN)C1 (stereo unspecified)	8.539	
CNC(=O)c1cccc(NCc2nc(C)cs2)n1	-1.003	
CCN(CC)CCOC1CCNCC1	-2.471	
Cc1ccc(NC(=O)CN2CCNCC2)c(C)c1	-5.303	
Cc1csc(CN2CCC3(CC2)COC(COc2ccccn2)C3)n1 (stereo unspecified)		-8.461
Cc1nn(CCO)c(NC(C)c2nccs2)c1C (stereo unspecified)	-2.968	
Cc1nc(C2CCNCC2)cc(N(C)Cc2cc3cc(F)ccc3[nH]2)n1		63.01
CNCC(C)CNC(=O)c1ccc(C(N)=O)nc1 (stereo unspecified)	-13.42	
NC1CSc2ccccc21 (stereo unspecified)	16.15	
COCC(=O)N1CCn2c(COc3cccnc3)cnc2C1C.O=C(O)C(F)(F)F (stereo unspecified)		84.28
O=C(c1ccc(O)nc1)N1CCCCCCC1	-10.69	
COCC(C)(CCO)NCc1c(C)noc1C (stereo unspecified)	-23.44	
O=C(c1cnccn1)N1CCC(CN2CCOCC2)CC1		17.94
CC(O)C(=O)Nc1ccc(Cl)c(OC(F)F)c1 (stereo unspecified)	-7.05	
CSCC(CCO)NC(=O)Nc1cccc(F)c1 (stereo unspecified)	-3.551	
CC(C)=CCN1CCN(CCO)CC1CCO (stereo unspecified)	22.16	
CC(C)C(=O)Nc1cc(C(C)(C)C)nn1-c1ccccn1		-3.105
O=C(CNc1ccc(Br)cc1)NCc1ncc[nH]1	5.475	
CC(Nc1cccc2c1OCCO2)C(=O)Nc1ccc(S(N)(=O)=O)cc1 (stereo unspecified)		5.712
COc1ccc(CN2CCCC2)cc1Oc1ccc2c(c1)CC(CN)O2 (stereo unspecified)		-15.09
Cc1ccccc1CC(=O)N(C)C	-4.007	
COc1cccc2c1N(CC(=O)N1CCC1)CCC2	-0.7135	
Cc1cnccc1NCCNC(=O)[C@H]1CCC[C@H](O)C1	-11.82	
O=C(c1ccc2c(c1)OCO2)N1CCCC(n2cccn2)C1 (stereo unspecified)		8.443
CCc1nccn1CCNC1CCN(c2nc3ccc(Cl)cc3s2)CC1		59.54

SMILES	Percent Effect (50 µM) [%]	Percent Effect (10 µM) [%]
Cc1ccccc1NC(=O)CCN1CCN(C)CC1	-26.18	
COc1c(CNC2CCOc3c(Cl)cccc32)c(C(C)C)nn1C (stereo unspecified)		50.26
C[C@@H](CO)NC(=O)NCC1CCN(CC(F)(F)F)CC1	-3.478	
CCn1cc(-c2cc(C(F)(F)F)nc(NC3CCCC3)n2)c(C)n1		70.55
C=C(C)C(C)(C)C(=O)N[C@@H]1COCC[C@H]1O	16.24	
Cc1ncc(CNCCO)c2cc(C(=O)c3ccc(Br)cc3)oc12.Cl		76.96
CNC(=O)NC(=O)CCN1CCCCC1	-8.963	
Cn1cc(N)c(C(F)(F)F)n1	-8.221	
N#Cc1cccc(CS(=O)(=O)NC(Cc2ccccc2)C(N)=O)c1 (stereo unspecified)		-7.673
CC(CCc1ccccc1)NC(=O)CNCCCN(C)C.O=C(O)C(=O)O (stereo unspecified)		-5.52
CCNC(=O)CNc1nccc(OC)n1	5.07	
CCC1=NC(SCC(=O)c2ccc(OC)cc2)c2cc(CC)sc2N1 (stereo unspecified)		50.44
CC(=O)NCc1cccc(OCc2ccccn2)c1	53.39	
Cc1cccc(C)c1OCC(=O)N1CCOCC1c1ncon1 (stereo unspecified)		56.8
COc1ccccc1CNC(=O)C1=NN(c2ccc(C)cc2)C(=O)CN1		57.58
Cc1cc(C(=O)Nc2ccc(OCC(N)=O)cc2)on1	12.73	
CCCc1nc(C)cc(NCCO)n1	22.28	
CC(CCO)CNS(=O)(=O)c1ccccc1F (stereo unspecified)	13.76	
Cc1ncc(CN2CCOC(c3ccc(-c4ccccc4F)cn3)C2)s1 (stereo unspecified)		56.75
Nc1ccn(-c2ccc(C(F)(F)F)cn2)n1	9.315	
NCc1ccc(CN2CCCC2=O)cc1	-14.5	
CNS(=O)(=O)c1ncccc1N	-16.66	
